Assay [1] addresses Ferritin light chain (Equus caballus) (UniProt P02791). The assay is described as follows: qHTS Validation Assay for Identification of Novel General Anesthetics (AID 2323). Note: series mostly up to about 77 µM. The gist of the method: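 10 uM horse-spleen apoferritin + 1-AMA (50% saturated, PBS); cpd pin-transferred, 10 min RT. Ex 380/Em 535 nm endpoint. Activity normalized between free 1-AMA and 1-AMA/apoferritin; 4-parameter Hill fit of concentration-response.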

The target in assay [2] is ATP-dependent DNA helicase Q1 (Homo sapiens) (UniProt P46063). The assay is described as follows: qHTS Validation Assay for Inhibitors of RecQ-Like Dna Helicase 1 (RECQ1) (AID 2353). The gist of the method: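 50 nM RECQ1T1 preincubated 15 min with compound in Tris pH 8.0 buffer with MgCl2, DTT, Tween-20 and 2.5 ug/ml poly(dI-dC); started with 200 nM TAMRA/BHQ-2 forked duplex and 2 mM ATP. Unwinding read as fluorescence (525/598 nm), two reads 2 h apart.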

The target of assay [3] is RecQ-like DNA helicase BLM (Homo sapiens) (UniProt P54132). The assay is described as follows: qHTS Validation Assay for Inhibitors of Bloom's syndrome helicase (BLM) (AID 2364). Note: potency is the fitted concentration of half-maximal effect. In a few lines:
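Forked 20-bp duplex substrate (200 nM, TAMRA/BHQ-2) plus 2 mM ATP added after 15 min compound preincubation with 50 nM enzyme, pH 8.0, poly(dI-dC) 2.5 ug/ml. Strand separation followed by fluorescence (525/598 nm) over 2 h, normalized to enzyme-free and DMSO controls.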

Assay [4] can be described thus: Cytometric Cell-Based qHTS for Inhibitors of the mTORC1 Signaling Pathway in MEF (Tsc2-/-, p53-/-) Cells (AID 2660).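 Note: Tsc2 and p53 null MEFs carrying empty vector with compound for 24 h; percent of cells above a phospho-rpS6 to PI ratio cutoff in each well; series mostly up to about 38 µM.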 In a few lines: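 Percent of cells positive for normalized phospho-S6 staining is reported, with the cutoff set from rapamycin (7.5 nM) versus DMSO wells. Tsc2-/-, p53-/- MEFs received compound for 24 hrs.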
Assay [5] is described as follows: High Content Imaging Cell-Based qHTS for Inhibitors of the mTORC1 Signaling Pathway in MEF (Tsc2-/-, p53-/-) Cells (AID 2666).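 Note: percent of cells scored positive for phospho-rpS6 Ser235/236 immunostaining by imaging.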 In a few lines: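 Cells were plated, dosed with compound after 24 hrs, and incubated another 24 hrs at 37 degree Celsius. Fixed cells were immunostained for phospho-rpS6 Ser235/236 and counterstained, and the normalized signal was scored as % active cells against rapamycin and DMSO controls.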

Assay [6] can be described thus: High Content Imaging Cell-Based qHTS for Inhibitors of the mTORC1 Signaling Pathway in MEF Cells (AID 2667).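 Note: Tsc2-/- p53-/- MEFs stably re-expressing wild-type Tsc2 exposed 24 h; series mostly up to about 38 µM.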 In a few lines:
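Immunofluorescence for rpS6 phosphorylation in MEFs of Tsc2-/-, p53-/- background rescued with WT Tsc2. Compound exposure lasted 24 hrs. Inhibition was scored against rapamycin-treated control wells.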

The nature of assay [7]: Cytometry Cell-Based qHTS for Inhibitors of the mTORC1 Signaling Pathway in MEF cells (AID 2668).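 Note: Tsc2-/- p53-/- mouse embryonic fibroblasts stably re-expressing wild-type Tsc2; percent cells positive for phospho-rpS6 Ser235/236 relative to propidium iodide stain; series mostly up to about 38 µM.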 The gist of the method: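 Read-out: phospho-rpS6 Ser235/236 immunofluorescence normalized to propidium iodide intensity, scored as % active cells against a rapamycin (7.5 nM) threshold. Cells: Tsc2-/-, p53-/- MEFs stably expressing WT Tsc2, compound-treated 24 hrs at 37 degree Celsius.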

Assay [8] can be described thus: Validation screen for small molecules that induce DNA re-replication in MCF 10A normal breast cells (AID 463097). Note: nearly all actives have a fitted effect of over 60% in size. In a few lines: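 250 MCF 10A cells/well; compound pin-transferred; 48 hr, 37 C, 5% CO2; Hoechst 40 min; imaged 405/500-530 nm. Hits = more high-intensity nuclei.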
Assay [9] addresses Ubiquitin carboxyl-terminal hydrolase 2 (Homo sapiens) (UniProt O75604). The assay is described as follows: qHTS Validation Assay for Inhibitors of Ubiquitin-specific Protease USP2a Using CHOP2 as the Reporter (AID 463106). The gist of the method:
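10nM USP2 core + cpd, 30min RT; add 25nM Ub-CHOP2/25nM substrate; 60min RT; FI 485/531nm. Buffer Tris pH 8.0, CaCl2, BME, CHAPS. Norm. to NEM = 100% inhibition; time-zero read flags fluorescent artifacts.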

The target of assay [10] is DNA polymerase III PolC-type (Bacillus subtilis (strain 168)) (UniProt P13267). The assay is described as follows: qHTS Validation Assay for the Inhibitors of DNA Replication in Gram-Positive Bacteria (AID 485295).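 Note: reconstituted holoenzyme with PolC plus beta clamp SSB and primase; PicoGreen fluorescence of double-stranded DNA made on primed circular M13 template; series mostly up to about 57 µM.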 The gist of the method:
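PicoGreen fluorescence (ex 480–485/em 535–540 nm) reports dsDNA synthesized on ssM13Gori template with dNTPs/NTPs. Enzyme: holoenzyme rebuilt from purified PolC, beta subunit, SSB and primase. Compound preincubated before substrate addition; RT throughout.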

The target in assay [11] is Tumor susceptibility gene 101 protein (Homo sapiens) (UniProt Q99816). The assay is described as follows: qHTS Validation Assay for Iinhibitors of HIV-1 Budding by Blocking the Interaction of PTAP/TSG101 (AID 485342; calls by dose curve). The gist of the method: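 FP read-out: FITC-PTAP peptide, 50 nM final, binding Tsg101 binding domain, 10 uM final; 20 min r.t.; 10 mM HEPES pH 7.5, 0.15 M NaCl, 0.01% Tween 20, 3 mM EDTA, 0.1 mM TCEP.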

For assay [12], the target named is Beta-2 adrenergic receptor (Homo sapiens) (UniProt P07550). The assay is described as follows: qHTS validation assay of beta-arrestin-biased ligands of beta2-adrenergic receptor (AID 485366). The gist of the method:
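Luminescence from a tTA-responsive luciferase, induced when recombinant beta-arrestin is recruited to recombinant beta2-AR, served as the agonism signal. Cells were exposed to compound for 18 hr at 37 degrees C; titrations spanned up to 46 microM.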

The target in assay [13] is ATP-dependent 6-phosphofructokinase (Trypanosoma brucei brucei) (UniProt O15648). The assay is described as follows: qHTS Validation Assay to Find Inhibitors of T. brucei phosphofructokinase (AID 485368). Conditions: outcome: dose series up to 57.5 µM. The gist of the method: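 Activity was normalized between 1x (1.25 nM) PFK wells as no inhibition and enzyme-free wells as full inhibition, from luminescence after ADP-Glo detection of ADP made from 0.5 mM F6P and 0.1 mM ATP over 45 min.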

Assay [14] in a line: Quantitative high throughput screen for delayed death inhibitors of the malarial parasite plastid, 96 hour incubation (AID 488745). Note: series mostly up to about 29 µM; nearly all actives have a fitted effect of over 70% in size. The gist of the method:
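P. falciparum carrying an integrated firefly luciferase reporter, grown in erythrocytes (2% hematocrit, 0.1% parasitemia final) in RPMI 1640/0.5% Albumax, was exposed to compound for 96 h (two generations) at 37 C, 5% CO2. Luminescence decrease indicated growth inhibition.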

In assay [15] the target is Thioredoxin reductase 1, cytoplasmic (Rattus norvegicus) (UniProt O89049). The assay is described as follows: qHTS Assay for Substrates of Mammalian Selenoprotein Thioredoxin Reductase 1 (TrxR1) (AID 488772).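 Note: NADPH fluorescence in the first read after selenite addition and not the 8 min delta; a drop in NADPH fluorescence below the no-compound background marks a TrxR1 substrate.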 Note: potency is the fitted concentration of half-maximal effect. In a few lines:
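Quantitative HTS in Tris-HCl buffer at pH 7.5 with EDTA and Tween-20, using rat TrxR1, 400 uM NADPH and 400 uM selenite (final). A fall in initial NADPH fluorescence relative to background marked substrate behaviour.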

For assay [16] the target is unchanged. The assay is described as follows: qHTS Assay for Inhibitors of Mammalian Selenoprotein Thioredoxin Reductase 1 (TrxR1) (AID 488773).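 Note: drop in NADPH fluorescence over an 8 min run after selenite addition; series mostly up to about 57 µM; nearly all actives have a fitted effect of over 40% in size.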 Conditions: Potency: inhibition. In a few lines:
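Steps: enzyme (90 nM) plus NADPH (400 uM final), 5 min at ~22 deg C; compound added, 15 min; selenite (400 uM final) added; fluorescence followed for 8 min. Concentration-response curves derived from the normalized delta values.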

For assay [17], the target named is Flap endonuclease 1 (Homo sapiens) (UniProt P39748). The assay is described as follows: qHTS Validation Assay for the Inhibitors of Human Flap endonuclease 1 (FEN1) (AID 488816). In a few lines: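 Readings taken at 0 and 15 min after starting the reaction with 50 nM (final) substrate supplied the signal. Compounds had first sat with 10 nM FEN1 reagent for 15 min at room temperature. Values come from Hill-equation concentration-response fits.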

Assay [18] concerns the target M-phase phosphoprotein 8 (Homo sapiens) (UniProt Q99549). The assay is described as follows: qHTS Validation Assay for Inhibitors for MPP8 Chromodomain Interactions with Methylated Histone Tails (AID 488949).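 Note: AlphaScreen signal from MPP8 chromodomain bound to biotinylated H3K9me3 peptide; top concentration of the series differs between compounds; nearly all actives have a fitted effect of over 55% in size.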 In a few lines: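 AlphaScreen read-out: streptavidin donor and nickel chelate acceptor beads (final 10 ug/mL), 30 min in the dark at RT. Complex of 50 nM MPP8 and 50 nM b-H3(1-18)K9me3 peptide had been exposed to compounds for 30 min beforehand.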

For assay [19], the target named is Chromobox protein homolog 1 (Homo sapiens) (UniProt P83916). The assay is described as follows: qHTS Validation Assay for Inhibitors of HP1-beta Chromodomain Interactions with Methylated Histone Tails (AID 488953).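 Note: loss of AlphaScreen luminescence from HP1-beta binding biotinylated H3K9me3 peptide; series mostly up to about 110 µM; nearly all actives have a fitted effect of over 50% in size.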 The gist of the method: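 HP1-beta (50 nM) was preincubated 30 min at room temperature with biotinylated H3(1-18)K9me3 peptide (50 nM) in PBS pH 7.4, 0.01% Tween-20, then with compounds 30 min. AlphaScreen signal was read after streptavidin donor/nickel chelate acceptor beads (10 ug/mL final).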

The nature of assay [20]: qHTS Assay for Identification of Small Molecule Inducers of Hypoxia Response (AID 2120; active = well fitted curve in the direction sought with a large enough effect in the signal ratio, with a control signal flat, not every such curve was filed as active; the % refers to the signal ratio). In a few lines: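 HRE-beta-lactamase reporter in CellSensor HRE-bla ME-180 cells, 2500 cells/well in Opti-MEM with 0.5% dialyzed FBS; compounds tested as titration series, 17 h at 37 degrees C. CCF4 substrate 2.5 h at room temperature; AC50 from 460/530 nm ratio.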

Each structure is given as a SMILES string. Inconclusive results are not listed. Activity calls are given as the source filed them. Unless noted, calls come from the whole dose curve; as a rule, active = well fitted curve in the direction sought with a large enough effect; inconclusive = small, poorly fitted or top-dose-only effect, or another doubt; inactive = no such curve, though single readings can be large; an effect the other way counts as inactive or inconclusive.

Sequence of Flap endonuclease 1 (Homo sapiens) (P39748 whole entry, looked up): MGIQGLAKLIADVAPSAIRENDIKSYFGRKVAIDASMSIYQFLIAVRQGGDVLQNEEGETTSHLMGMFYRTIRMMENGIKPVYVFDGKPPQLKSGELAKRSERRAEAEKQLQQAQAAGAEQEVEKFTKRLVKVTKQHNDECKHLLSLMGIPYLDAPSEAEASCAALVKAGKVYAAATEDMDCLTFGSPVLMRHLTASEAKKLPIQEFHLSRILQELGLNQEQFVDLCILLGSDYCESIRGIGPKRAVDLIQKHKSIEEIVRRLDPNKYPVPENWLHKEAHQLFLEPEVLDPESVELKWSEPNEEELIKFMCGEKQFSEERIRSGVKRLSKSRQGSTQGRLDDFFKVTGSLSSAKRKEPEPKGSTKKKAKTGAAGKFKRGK
Sequence of Ferritin light chain (Equus caballus) (P02791 2-175 limits assumed): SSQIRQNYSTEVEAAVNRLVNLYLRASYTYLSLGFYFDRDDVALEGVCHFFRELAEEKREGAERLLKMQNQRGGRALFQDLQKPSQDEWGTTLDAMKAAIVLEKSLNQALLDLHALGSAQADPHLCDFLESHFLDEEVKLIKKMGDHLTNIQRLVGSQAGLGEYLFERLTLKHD
Sequence of Chromobox protein homolog 1 (Homo sapiens) (P83916 whole entry, looked up): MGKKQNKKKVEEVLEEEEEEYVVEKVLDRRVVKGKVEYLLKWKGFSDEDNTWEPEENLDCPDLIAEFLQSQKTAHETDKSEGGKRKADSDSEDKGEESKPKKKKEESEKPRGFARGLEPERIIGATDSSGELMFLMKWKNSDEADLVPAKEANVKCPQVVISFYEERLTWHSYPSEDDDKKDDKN
Sequence of DNA polymerase III PolC-type (Bacillus subtilis (strain 168)) (P13267 whole entry, looked up): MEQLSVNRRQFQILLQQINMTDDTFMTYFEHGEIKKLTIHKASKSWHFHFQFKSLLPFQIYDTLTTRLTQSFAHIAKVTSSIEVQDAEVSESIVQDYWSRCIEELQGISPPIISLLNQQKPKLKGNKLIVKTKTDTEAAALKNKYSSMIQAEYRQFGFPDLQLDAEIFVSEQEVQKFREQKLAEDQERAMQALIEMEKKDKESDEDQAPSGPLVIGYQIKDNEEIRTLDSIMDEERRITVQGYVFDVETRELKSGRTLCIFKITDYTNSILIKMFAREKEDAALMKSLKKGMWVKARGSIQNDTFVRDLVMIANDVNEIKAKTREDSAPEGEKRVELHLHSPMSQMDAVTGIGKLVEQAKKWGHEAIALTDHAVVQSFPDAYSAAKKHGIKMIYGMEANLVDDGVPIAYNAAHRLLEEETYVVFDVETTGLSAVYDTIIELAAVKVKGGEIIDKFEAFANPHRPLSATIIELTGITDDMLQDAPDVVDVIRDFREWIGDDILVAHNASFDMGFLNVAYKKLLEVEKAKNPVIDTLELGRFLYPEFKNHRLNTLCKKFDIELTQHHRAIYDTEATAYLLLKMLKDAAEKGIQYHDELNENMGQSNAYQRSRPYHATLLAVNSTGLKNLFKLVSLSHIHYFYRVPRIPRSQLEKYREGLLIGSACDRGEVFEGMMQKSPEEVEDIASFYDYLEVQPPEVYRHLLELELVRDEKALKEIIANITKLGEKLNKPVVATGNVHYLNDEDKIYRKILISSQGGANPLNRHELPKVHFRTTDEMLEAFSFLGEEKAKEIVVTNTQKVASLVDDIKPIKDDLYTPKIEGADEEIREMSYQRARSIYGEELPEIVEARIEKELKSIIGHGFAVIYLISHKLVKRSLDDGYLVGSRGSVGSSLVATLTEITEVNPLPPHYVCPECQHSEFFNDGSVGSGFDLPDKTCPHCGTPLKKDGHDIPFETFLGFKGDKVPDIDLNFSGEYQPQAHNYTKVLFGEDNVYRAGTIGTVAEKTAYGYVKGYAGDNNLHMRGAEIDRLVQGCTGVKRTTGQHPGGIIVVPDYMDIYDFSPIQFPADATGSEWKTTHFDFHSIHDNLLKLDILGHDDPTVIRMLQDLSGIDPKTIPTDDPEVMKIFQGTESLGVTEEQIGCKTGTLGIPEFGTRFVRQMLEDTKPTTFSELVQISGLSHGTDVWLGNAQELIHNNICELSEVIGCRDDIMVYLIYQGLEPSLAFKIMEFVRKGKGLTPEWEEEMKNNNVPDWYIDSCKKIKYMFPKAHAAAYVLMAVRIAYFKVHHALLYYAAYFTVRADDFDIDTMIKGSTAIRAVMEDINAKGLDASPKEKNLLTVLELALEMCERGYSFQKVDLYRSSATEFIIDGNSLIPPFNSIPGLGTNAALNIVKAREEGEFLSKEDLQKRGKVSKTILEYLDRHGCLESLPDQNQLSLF
Sequence of Thioredoxin reductase 1, cytoplasmic (Rattus norvegicus) (O89049 whole entry, looked up): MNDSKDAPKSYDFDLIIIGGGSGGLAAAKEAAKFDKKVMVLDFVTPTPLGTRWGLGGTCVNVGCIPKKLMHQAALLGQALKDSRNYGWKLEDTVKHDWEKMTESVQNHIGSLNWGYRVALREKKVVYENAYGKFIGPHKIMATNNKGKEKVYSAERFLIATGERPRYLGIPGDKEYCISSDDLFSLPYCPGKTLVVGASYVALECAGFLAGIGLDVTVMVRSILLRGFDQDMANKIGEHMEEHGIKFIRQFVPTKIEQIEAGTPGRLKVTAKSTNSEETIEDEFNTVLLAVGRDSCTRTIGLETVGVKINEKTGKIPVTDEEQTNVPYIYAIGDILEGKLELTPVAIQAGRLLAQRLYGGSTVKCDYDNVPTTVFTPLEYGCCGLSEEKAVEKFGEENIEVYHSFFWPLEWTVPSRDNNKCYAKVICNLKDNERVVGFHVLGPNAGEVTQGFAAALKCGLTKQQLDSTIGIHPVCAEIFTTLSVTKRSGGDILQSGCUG
Sequence of Tumor susceptibility gene 101 protein (Homo sapiens) (Q99816 whole entry, looked up, the tested form may be a part): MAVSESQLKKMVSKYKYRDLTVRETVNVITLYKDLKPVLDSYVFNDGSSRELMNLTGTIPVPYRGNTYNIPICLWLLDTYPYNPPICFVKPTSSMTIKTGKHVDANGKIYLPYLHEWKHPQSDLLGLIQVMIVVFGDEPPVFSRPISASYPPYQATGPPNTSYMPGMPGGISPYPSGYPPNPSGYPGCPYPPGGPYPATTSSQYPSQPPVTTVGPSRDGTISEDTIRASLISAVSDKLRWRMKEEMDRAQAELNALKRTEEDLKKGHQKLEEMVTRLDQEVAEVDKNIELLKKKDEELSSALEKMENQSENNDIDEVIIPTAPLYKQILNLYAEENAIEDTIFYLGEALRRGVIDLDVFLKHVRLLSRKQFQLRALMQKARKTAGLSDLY
Sequence of M-phase phosphoprotein 8 (Homo sapiens) (Q99549 whole entry, looked up): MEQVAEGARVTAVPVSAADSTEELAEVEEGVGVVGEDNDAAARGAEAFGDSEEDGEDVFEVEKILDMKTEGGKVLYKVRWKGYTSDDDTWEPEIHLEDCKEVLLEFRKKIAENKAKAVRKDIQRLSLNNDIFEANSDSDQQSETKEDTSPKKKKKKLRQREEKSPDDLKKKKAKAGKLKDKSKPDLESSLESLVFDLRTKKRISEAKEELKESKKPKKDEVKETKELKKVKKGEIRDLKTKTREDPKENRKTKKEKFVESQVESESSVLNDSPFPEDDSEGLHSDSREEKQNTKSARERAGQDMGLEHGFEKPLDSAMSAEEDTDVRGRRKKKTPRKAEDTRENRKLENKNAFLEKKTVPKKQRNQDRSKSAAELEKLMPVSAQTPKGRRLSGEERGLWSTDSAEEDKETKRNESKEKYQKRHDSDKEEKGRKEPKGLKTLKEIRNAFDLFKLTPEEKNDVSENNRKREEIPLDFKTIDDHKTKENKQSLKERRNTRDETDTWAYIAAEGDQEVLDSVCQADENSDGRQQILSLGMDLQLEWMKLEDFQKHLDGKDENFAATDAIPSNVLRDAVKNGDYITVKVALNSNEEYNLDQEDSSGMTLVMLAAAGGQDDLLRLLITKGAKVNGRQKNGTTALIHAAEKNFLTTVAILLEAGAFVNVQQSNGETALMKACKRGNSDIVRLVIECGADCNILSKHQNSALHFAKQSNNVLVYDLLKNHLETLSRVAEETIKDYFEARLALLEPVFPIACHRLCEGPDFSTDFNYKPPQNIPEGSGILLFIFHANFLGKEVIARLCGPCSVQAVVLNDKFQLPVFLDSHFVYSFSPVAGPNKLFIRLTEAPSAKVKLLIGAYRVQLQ
Sequence of ATP-dependent 6-phosphofructokinase (Trypanosoma brucei brucei) (O15648 whole entry, looked up): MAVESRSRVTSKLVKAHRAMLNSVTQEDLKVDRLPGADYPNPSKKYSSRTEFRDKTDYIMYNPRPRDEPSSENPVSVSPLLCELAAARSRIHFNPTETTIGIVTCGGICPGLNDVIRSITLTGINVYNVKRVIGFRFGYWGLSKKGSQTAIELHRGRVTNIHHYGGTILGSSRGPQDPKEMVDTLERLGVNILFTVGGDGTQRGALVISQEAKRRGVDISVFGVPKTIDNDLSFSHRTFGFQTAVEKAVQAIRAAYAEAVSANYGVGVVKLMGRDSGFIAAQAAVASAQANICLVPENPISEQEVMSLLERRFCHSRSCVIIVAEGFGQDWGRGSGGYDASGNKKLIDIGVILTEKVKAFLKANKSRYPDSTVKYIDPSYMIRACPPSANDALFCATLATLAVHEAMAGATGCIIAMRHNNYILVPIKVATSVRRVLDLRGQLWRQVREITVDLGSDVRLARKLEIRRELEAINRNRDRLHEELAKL
Sequence of Beta-2 adrenergic receptor (Homo sapiens) (P07550 whole entry, looked up): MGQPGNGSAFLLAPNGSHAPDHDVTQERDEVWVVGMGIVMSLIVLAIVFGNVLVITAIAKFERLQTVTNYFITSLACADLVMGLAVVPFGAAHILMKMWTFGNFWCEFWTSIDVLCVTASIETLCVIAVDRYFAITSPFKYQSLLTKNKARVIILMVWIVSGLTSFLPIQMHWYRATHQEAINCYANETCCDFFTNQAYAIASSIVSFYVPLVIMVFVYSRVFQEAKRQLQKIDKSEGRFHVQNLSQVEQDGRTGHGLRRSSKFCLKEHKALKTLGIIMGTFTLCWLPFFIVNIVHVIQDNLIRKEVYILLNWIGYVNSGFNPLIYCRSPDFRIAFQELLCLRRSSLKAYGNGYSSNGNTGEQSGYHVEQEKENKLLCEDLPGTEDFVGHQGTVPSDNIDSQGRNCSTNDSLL

For the compound `C[N+](C)(C)CCCCCC[N+](C)(C)C`, the compound was called inactive in assay [1], in assay [2], in [4], in [6], in assay [9] and in assay [10]. In addition, the outcome in assay [11], in assay [12], in assay [13] and in assay [17] was inactive. Besides, the Potency result in [3], in assay [5], in assay [7], in assay [8], in [14] and in assay [15] was “inactive” in each case. The Potency result in assay [16], in [18] and in assay [19] was “inactive” throughout.
As for `CC1(C)CCC2=C(O1)c1ccccc1C(=O)C2=O`, the result in assay [2], in assay [6], in [9], in assay [10], in assay [11] and in [12] was inactive. Further, the compound was classed as inactive in assay [17]. Further, the Potency in [3] was 25.1 µM (active); in assay [15] it was 18.9 µM (active). Moreover, the Potency result in assay [5] and in [18] was “inactive” throughout.
For `O=C1NC(=O)C(c2ccccc2)(c2ccccc2)N1`, the compound was classed as inactive in assay [1], in assay [2], in assay [4], in assay [6], in [9] and in assay [10]. The outcome in assay [11], in assay [12], in assay [13] and in [17] was inactive. For the same compound, the Potency entry in assay [5], in assay [7], in assay [8], in [14], in [15] and in assay [16] was “inactive” throughout. For the same compound, the Potency entry in [18] and in [19] was “inactive” throughout.
For the compound `CC(=O)c1ccc(S(=O)(=O)NC(=O)NC2CCCCC2)cc1`, the compound was classed as inactive in [1], in [2], in assay [4], in [6], in [9] and in assay [10]. Further, the compound was called inactive in assay [11], in assay [12] and in assay [13]. Also, the Potency entry in [5], in assay [7], in [8], in [14], in assay [15] and in assay [16] was “inactive” each time. The Potency result in assay [18] and in assay [19] was “inactive” in each case.
`O=C(O)c1cc(O)c2c(c1)C(=O)c1cccc(O)c1C2=O`: the compound was called inactive in assay [20].
Regarding `O=C(O)CCc1nc(-c2ccccc2)c(-c2ccccc2)o1`, the compound was classed as inactive in [1], in [2], in [4], in [6], in assay [9] and in [10]. The compound was called inactive in [11], in assay [12] and in [13]. Further, the Potency result in assay [3], in assay [5], in assay [7], in assay [8], in assay [14] and in assay [15] was “inactive” each time. Also, the Potency entry in [16] and in assay [19] was “inactive” each time.
For the compound `O=c1cc(-c2ccc(O)cc2)oc2cc(O)cc(O)c12`, the result in [2], in assay [4], in assay [6], in assay [9], in [10] and in assay [11] was inactive. Further, the compound was called inactive in [12] and in [17]. The Potency entry in assay [3], in [5], in assay [7], in assay [15], in assay [16] and in assay [18] was “inactive” throughout. Besides, the Potency result in assay [19] was “inactive”.
`CCCCC1C(=O)N(c2ccccc2)N(c2ccccc2)C1=O`: the compound was classed as inactive in [20], in [2], in assay [4], in assay [6], in assay [9] and in assay [10]. Besides, the outcome in assay [11], in assay [12] and in assay [17] was inactive. For the same compound, the Potency entry in assay [5], in assay [7], in assay [8], in assay [15], in [16] and in assay [18] was “inactive” in each case.

Values taken from PubChem BioAssay (NCATS).
